In PubChem BioAssay AID1259421 (Broad Institute, 2018) one finds activity change, negative = inhibition data, which are given here for 48 molecules.

Values joined by “and” are separate entries in the source; they are usually repeats but may differ in a detail not shown here. Equal entries are not always repeated. The whole screen tested about 6,400 compounds, of which about 610 (9.5%) were called active. Rule as the data show it: active = activity change below about -70%; inconclusive = no clear call, values can overlap the other calls; inactive = above that. Many of the other results were omitted from the sample, so actives are more common in it than they were. Some compounds were tested as several samples or in several runs, with calls that do not always agree. *1 amine or outer side, *2 acyl side, *3 side chain or, on linkers, in order; H or OH if unused. Where a SMILES comes first, the peptide text is derived from it. [ ]: non-standard residue; d: D form. LeuΨ(S-CHOHCH2)Ala = CC(C)C[C@H](N[*:1])[C@@H](O)C[C@@H](C)C(=O)[*:2]

The nature of the assay: T. gondii ME49Luc in HeLa cells, luciferase assay, 72 h, no IFN-y (AID 1259421). Particulars: stronger effect = lower value, concentration not given here.
Regarding `CCc1nc(C)ccc1O`, the activity change, negative = inhibition was -11.9% (inactive).

As for `[2H]C([2H])([2H])C(O)(CCO[C@@H](C)[C@H]1CC[C@H]2/C(=C/C=C3/C[C@@H](O)C[C@H](O)C3=C)CCC[C@]12C)C([2H])([2H])[2H]`, the activity change, negative = inhibition is 0.514% (inactive).

Turning to `COc1ccc(-c2nc(N3CCOCC3)c3sc(CN(C)c4ncc(C(=O)NO)cn4)cc3n2)cn1`, the activity change, negative = inhibition is -89.4% (active).

For the molecule `COC(=O)Nc1nc2ccc(C(=O)c3ccc(F)cc3)cc2[nH]1`, the activity change, negative = inhibition was -64.8% (inactive).

With `OCc1cc2c(cn1)[nH]c1ccccc12`, the activity change, negative = inhibition is 12.8% (inactive).

In the case of `OC[C@H]1O[C@@H](n2cnc3c(NCc4ccco4)ncnc32)[C@H](O)[C@@H]1O`, the activity change, negative = inhibition is -71.9% (active).

For the molecule `CC/C=C\C/C=C\C/C=C\C/C=C\C/C=C\CCCC(=O)O`, the activity change, negative = inhibition was 2.92% (inactive).

As for `CCNC(=O)[C@H]1O[C@@H](n2cnc3c(N)nc(NCCc4ccc(CCC(=O)O)cc4)nc32)[C@@H](O)[C@@H]1O`, the activity change, negative = inhibition was 9.76% (inactive).

For the molecule `COc1cc(NC(=O)c2ccccn2)ccc1Cl`, the activity change, negative = inhibition was 132% (inactive).

Take `Nc1ncnc2c1C(=O)N(c1ccc(C3CCC(CC(=O)O)CC3)cc1)CCO2` (stereo not drawn): the activity change, negative = inhibition is 6.2% (inactive).

Take `O=C(CN1C(=O)c2ccccc2S1(=O)=O)Nc1ccc(O)cc1`: the activity change, negative = inhibition is 6.78% (inactive).

In the case of `CCC[C@H](NC(=O)/C(C#N)=C/c1cccc(Br)n1)c1ccccc1`, the activity change, negative = inhibition is -77% (active).

For `Cn1ncc(Cl)c1-c1cc(C(=O)N[C@H](CN)Cc2cccc(F)c2)sc1Cl`, the activity change, negative = inhibition is -49.2% (inactive).

As for `NCC(=O)Nc1ccc(-n2nc(C(F)(F)F)cc2-c2ccc3c(ccc4ccccc43)c2)cc1`, the activity change, negative = inhibition is -75.5% (active).

As for `CCCC[C@H](C)C[C@H](O)/C=C/[C@H]1[C@H](O)CC(=O)[C@@H]1CCCC/C=C/C(=O)O`, the activity change, negative = inhibition was -0.328% (inactive).

In the case of `Cc1c(-c2ccc(O)cc2)n(Cc2ccc(OCCN3CCCCCC3)cc2)c2ccc(O)cc12`, the activity change, negative = inhibition is -80.5% (active).

Take `OC[C@H]1NC[C@@H](O)[C@@H](O)[C@@H]1O`: the activity change, negative = inhibition was 13.1% (inactive).

On to `CC(C)N=c1cc2n(-c3ccc(Cl)cc3)c3ccccc3nc-2cc1Nc1ccc(Cl)cc1`, for which the activity change, negative = inhibition was -81.2% (active) and 17.4% (inactive).

Consider `O[C@@H]1[C@H](O)[C@@H](CCl)O[C@H]1n1cnc2c(NC3CC4CCC3C4)ncnc21` (stereo partly drawn), for which the activity change, negative = inhibition was 20.5% (inactive).

For the molecule `CC(=O)O[C@H]1CC[C@@]2(C)C(C[C@@H](OC(C)=O)[C@]3(C)C2CC[C@@]2(C)[C@H](c4ccoc4)OC(=O)[C@H]4O[C@]423)C1(C)C` (stereo partly drawn), the activity change, negative = inhibition was -27.9% (inactive).

As to `O=C(CCCCCCC(=O)Nc1cccnc1)NO`, the activity change, negative = inhibition was -92.1% (active).

In the case of `CN1C(=O)C(F)=C[C@]2(C)[C@H]3CC[C@]4(C)[C@@H](C(=O)NCc5nc6ncccc6[nH]5)CC[C@H]4[C@@H]3CC[C@@H]12`, the activity change, negative = inhibition was -1.27% (inactive).

As to `CC(C)OC(=O)c1cc2c(OCC(O)CNC(C)(C)C)cccc2[nH]1` (stereo not drawn), the activity change, negative = inhibition is 5.25% (inactive) and 2.42% (inactive).

Regarding `CC(=O)c1ccc2c(c1)[C@H](NC(=O)c1ccc(F)c(Cl)c1)[C@H](O)C(C)(C)O2`, the activity change, negative = inhibition is -1.26% (inactive).

With `N#C/C(=C\c1ccc(O)c(O)c1)C(=O)OCCc1cccs1`, the activity change, negative = inhibition was 2.66% (inactive).

`COC(=O)[C@H](Cc1ccccc1)NC(=O)[C@@H](N)CC(=O)O` (H-Asp-Phe-OMe): the activity change, negative = inhibition is 0.919% (inactive).

Take `Nc1nccc2c1ncn2[C@@H]1C=C(CO)[C@@H](O)[C@H]1O`: the activity change, negative = inhibition is -74.6% (active) and -68.5% (inactive).

As to `CNC(=O)c1c(F)cccc1Nc1nc(Nc2cc3c(cc2OC)CCN3C(=O)CN(C)C)nc2[nH]ccc12`, the activity change, negative = inhibition was -10.7% (inactive).

Regarding `CCS(=O)(=O)N1CCN(c2ccc(Nc3ncc(C(N)=O)c(NC4CC4)n3)cc2)CC1`, the activity change, negative = inhibition is -79.3% (active).

Consider `C[C@@H](NCCCc1cccc(C(F)(F)F)c1)c1cccc2ccccc12`, for which the activity change, negative = inhibition is 58.2% (inactive).

`COc1ccc(CNC(=O)c2cc(-c3cncc(C)c3)ncc2-c2nccs2)nc1OC`: the activity change, negative = inhibition was 3.2% (inactive).

As to `Oc1cc2c(c(Cl)c1O)CCNC[C@@H]2c1ccccc1`, the activity change, negative = inhibition was -18.1% (inactive).

`CN1CC[C@@H](NC(=O)Nc2ccc(C#N)cc2)C[C@@H]1c1nc2ccccc2[nH]1`: the activity change, negative = inhibition was 7.93% (inactive).

In the case of `CS(=O)(=O)c1ccc(C(O)[C@H](CF)NC(=O)C(Cl)Cl)cc1` (stereo partly drawn), the activity change, negative = inhibition was -54.7% (inactive) and -27.8% (inactive).

As to `COC(=O)[C@H](Cc1cccc(C(=N)N)c1)[C@@H](C)NC(=O)c1ccc(-c2cc[n+]([O-])cc2)cc1`, the activity change, negative = inhibition is -6.72% (inactive).

In the case of `Cc1cc(F)c(Nc2ncnc3cc(OCc4ccccc4)ccc23)cc1O`, the activity change, negative = inhibition is -65.2% (inactive) and -70.4% (active).

Take `CCOC(=O)[C@H]1O[C@@H]1C(=O)N[C@@H](CC(C)C)C(=O)NCCC(C)C`: the activity change, negative = inhibition is 12.9% (inactive) and 2.41% (inactive).

As for `CCOC(=O)C1=CCCC[C@H]1S(=O)(=O)Nc1ccc(F)cc1Cl`, the activity change, negative = inhibition was 18.7% (inactive).

As for `CN(C)[C@@H](CCOc1cccc2ccccc12)c1ccccc1`, the activity change, negative = inhibition was 16.9% (inactive).

Take `N#CC[C@@H](C1CCCC1)n1cc(-c2ncnc3[nH]ccc23)cn1`: the activity change, negative = inhibition is 1.99% (inactive).

With `CC(=O)O[C@@H]1C[C@H]2C(C)(C)C(=O)C=C[C@]2(C)[C@H]2CC[C@@]3(C)[C@H](c4ccoc4)OC(=O)[C@H]4O[C@]43[C@@]21C`, the activity change, negative = inhibition is 26.1% (inactive).

For the molecule `COc1ccc2c(c1)c1c3n2CCN(C)C3=NCC1`, the activity change, negative = inhibition is 14.7% (inactive).

With `CN1C[C@H]2C[C@@H]1CN2c1cc2c(cc1F)c(=O)c(C(=O)O)cn2C1CC1`, the activity change, negative = inhibition was 7.36% (inactive).

Regarding `Cc1nc(Cn2cnc3c2c(=O)n(C)c(=O)n3C)no1`, the activity change, negative = inhibition was 8.05% (inactive).

Take `CNc1cc2ncnc(Nc3cccc(Br)c3)c2cc1N`: the activity change, negative = inhibition is -8.12% (inactive).

Turning to `OCCN1CCN(CC/C=C2/c3ccccc3Sc3ccc(C(F)(F)F)cc32)CC1`, the activity change, negative = inhibition was -74.2% (active).

As to `O=C(O)CC/C=C/CC1COC(c2ccccc2Cl)OC1c1ccccc1O` (stereo not drawn), the activity change, negative = inhibition is 11.4% (inactive).

For `CC(C)C[C@H](NC(=O)[C@H](CC(N)=O)NC(=O)[C@@H](NC(=O)[C@@H](N)CCC(=O)O)C(C)C)[C@@H](O)C[C@@H](C)C(=O)N[C@@H](C)C(=O)N[C@@H](CCC(=O)O)C(=O)N[C@@H](Cc1ccccc1)C(=O)O` (H-EVN[LeuΨ(S-CHOHCH2)Ala]AEF-OH), the activity change, negative = inhibition was 3.01% (inactive).
